99 molecules from PubChem BioAssay AID1851 (National Center for Advancing Translational Sciences (NCATS), 2009) can be followed below.

The structures appear in SMILES notation. Several values for one entry are separate records, joined by “and”; a condition that tells them apart may be missing. Identical values can stand only once. Hit rate of the full screen: of about 16,000 compounds, about 2,600 (16%) were called active. Roughly 20% stayed inconclusive and do not appear here. Calls follow the shape of the dose curve; as a rule, active = well fitted curve in the direction sought with a large enough effect; inconclusive = small, poorly fitted or top-dose-only effect, or effect the other way; inactive = no such curve, though single readings can be large or run the other way. A selection follows.
% is scaled to controls: 0 for no effect and ±100 for the full control effect.

For this experiment, the target named is Cytochrome P450 2D6 (Homo sapiens) (UniProt P10635). Briefly: Cytochrome panel assay with activity outcomes. The following applies: recombinant CYP, pro-luciferin dealkylation, luminescence, p450-cyp2d6; series mostly up to 57.1 µM.
Cytochrome P450 2D6 (Homo sapiens), sequence (P10635 whole entry, looked up): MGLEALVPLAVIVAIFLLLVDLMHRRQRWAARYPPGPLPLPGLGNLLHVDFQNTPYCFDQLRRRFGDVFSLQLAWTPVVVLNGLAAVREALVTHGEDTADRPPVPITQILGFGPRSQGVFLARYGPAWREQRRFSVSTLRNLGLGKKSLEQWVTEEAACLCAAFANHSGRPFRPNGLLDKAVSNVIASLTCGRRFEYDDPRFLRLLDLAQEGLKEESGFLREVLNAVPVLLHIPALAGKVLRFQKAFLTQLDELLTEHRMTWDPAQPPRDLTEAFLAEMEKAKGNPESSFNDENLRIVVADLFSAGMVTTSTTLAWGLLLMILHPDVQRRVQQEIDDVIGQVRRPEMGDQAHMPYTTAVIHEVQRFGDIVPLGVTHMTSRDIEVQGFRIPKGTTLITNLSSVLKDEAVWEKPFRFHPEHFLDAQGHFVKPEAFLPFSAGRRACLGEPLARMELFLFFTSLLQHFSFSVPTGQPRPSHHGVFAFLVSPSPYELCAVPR
In the case of `COc1ccc(-c2ccc(N)[n+](CCCC(=O)O)n2)cc1`, the AC50 – broadly, the midpoint of the concentration-response curve, whichever way the signal moves – was “inactive”.
For the molecule `COc1ccc(NC(=O)Cn2cccc2)c(OC)c1`, the AC50 entry was “inactive”.
On the same count and under the same terms, the entry for `Cc1nnc(C)n1/N=C/c1ccc(-c2ccccc2)cc1` is “inactive”; for `CCCCN(CC)S(=O)(=O)N1CCC(C(=O)NCCCN2CCOCC2)CC1` it is “inactive”; for `COc1ccc(NC(=O)C(F)(F)F)cc1OC` it is “inactive”.
On the same count and under the same terms, the figure for `CC1CCN(CC(=O)Nc2cccc([N+](=O)[O-])c2)CC1` is 5.62 µM (active).
Take `CCS(=O)(=O)N1CCN(c2c(Cl)cccc2[N+](=O)[O-])CC1`: the AC50 result was “inactive”.
Still for that read-out and setting: the figure for `CCOC(=O)c1sc2nc(CC(=O)OC)nc(NCc3ccc(F)cc3)c2c1C` is 25.1 µM (active).
The same measure, in the same setting: next, `COC(=O)N1CCC[C@@]2(CCN(C(=O)Nc3cccc(F)c3)C2)C1`: 10 µM (active).
On the same count and under the same terms, next, `CC(C)CC(c1nnnn1C(C)C)N1CCN(c2ccccc2)CC1` (centres undefined): “inactive”; `CS(=O)(=O)N1CCC2(CCN(C(c3ccccc3)c3ccccc3)CC2)CC1`: 3.16 µM (active); `COc1ccc(CNC(C)(C)C)cc1Cl`: “inactive”.
`COc1cccc(-c2cc3nc(-c4ccccc4)cc(N4CCC5(CC4)OCCO5)n3n2)c1`: the AC50 entry was “inactive”.
`CC1CCN(c2cc(N3CCC(C)CC3)c([N+](=O)[O-])cc2/C=C(\C#N)c2nn(-c3ccccc3)c(N)c2C#N)CC1`: the AC50 result was “inactive”.
For the molecule `COc1cccc(-c2nccc(NCc3cccs3)n2)c1`, the AC50 is 0.316 µM (active).
Regarding `O=C(CNC(=O)c1ccc([N+](=O)[O-])cc1)c1ccccc1`, the AC50 entry is “inactive”.
Still for that read-out and setting: next, `O=C(CCCCCn1c(=O)[nH]c2ccsc2c1=O)NCc1ccc2c(c1)OCO2`: 17.8 µM (active); `Cc1ccc(-c2nc3ncccn3c2NC(=O)C2CC2)cc1`: “inactive”.
For `Cc1cccc(C2NC(=O)c3c(sc(C)c3C)N2)c1O` (centres undefined), the AC50 entry is “inactive”.
Same read-out and setting: the figure for `CC(C)NCCCOc1ccc(Cl)cc1Br` is 0.178 µM (active); for `N[C@H](C(=O)O)c1cc(O)cc(O)c1` it is “inactive”; for `c1ccc(Nc2ncnc3ccc(-c4ccc5c(c4)OCO5)cc23)cc1` it is 0.126 µM (active).
Take `Nc1nc2c(ncn2COC(CO)CO)c(=O)[nH]1`: the AC50 result is “inactive”.
On the same count and under the same terms, the entry for `CN(C)c1ncc2nc(-c3ccccc3)c(=O)n(Cc3ccc(F)cc3)c2n1` is “inactive”; for `Cc1noc(C)c1-c1nc(N2CCOCC2)c2ccccc2n1` it is “inactive”; for `CCOc1ccc(CCNC(=O)C2CCN(S(=O)(=O)CC)CC2)cc1OCC` it is “inactive”.
Same read-out and setting: the figure for `Cn1c(-c2ccc(F)cc2)cnc1NCc1ccc(F)cc1` is 0.0355 µM (active); for `COc1cccc(Nc2ncc3ncc(=O)n(C4CC4)c3n2)c1` it is “inactive”.
Still for that read-out and setting: next, `C[C@@H](CCc1ccccc1)NC[C@H](O)c1ccc(O)c(C(N)=O)c1`: 3.98 µM (active) and 2 µM (active).
For the molecule `Cc1ccc(C(=O)c2ccc(CC(=O)O)n2C)cc1`, the AC50 entry is “inactive”.
Still for that read-out and setting: the entry for `Cc1n[nH]c(=O)n1-c1cccc(C(F)(F)F)c1` is “inactive”.
The same measure, in the same setting: next, `OCCN1CCOCCOCCN(CCO)CCN(CCO)CC1`: “inactive”; `Cc1nc(NS(=O)(=O)c2ccccc2C)c2c3c(sc2n1)CCC3`: “inactive”.
On the same count and under the same terms, the entry for `N[C@H](C(=O)O)[C@@H]1C[C@@H]1C(=O)O` is “inactive”; for `NNC(=O)c1ccc[n+](CCc2ccccc2)c1` it is 2 µM (active).
Consider `COCCNc1nc(-c2ccc(C(=O)N(C)C)cc2)nc2ccccc12`, for which the AC50 entry was “inactive”.
With `COc1ccc2c(c1)C(=O)N(c1ccccc1)C(=O)C2`, the AC50 result was “inactive”.
Take `CCOC(=O)C(C)Sc1nnc(CNC(=O)c2ccc(OC)cc2)n1C1CCCCC1` (centres undefined): the AC50 result was “inactive”.
On the same count and under the same terms, the entry for `Cn1cccc1C(=O)N1CCC2(CC1)CCN(c1ccccn1)CC2` is “inactive”.
For the molecule `O=C1[C@H]2[C@H]3[C@H](O)[C@H](O)C/C(=N/OC[C@@H](O)COCc4ccco4)[C@H]3CC[C@@H]2C(=O)N1C[C@@H]1CCCO1`, the activity, negative = inhibition is 14.8% [at 11.4 µM] (inactive).
On to `O=c1[nH][nH]c(C(F)(F)F)c1C=Nc1ccccc1Cl`, for which the AC50 result was “inactive”.
Take `CCC(CC)c1nnc(NC(=O)c2cccc(S(=O)(=O)N3CCc4ccccc43)c2)s1`: the AC50 entry was “inactive”.
For `CCN(CC)c1ncnc2c1sc1nc(C)cc(C)c12`, the AC50 entry was “inactive”.
In the case of `CN(C)c1ncnc2ccc(-c3ccoc3)cc12`, the AC50 is 10 µM (active).
For `CC[C@@H](CS(=O)(=O)O)[N+](=O)[O-]`, the activity, negative = inhibition was 2.2% [at 11.4 µM] (inactive).
Regarding `Cc1cccc(/C(N)=N/OC(=O)CCCN2C(=O)c3ccccc3C2=O)c1`, the AC50 result is “inactive”.
Same read-out and setting: next, `COCCn1c(=O)c(-c2cccs2)nc2cnc(Oc3ccccc3)nc21`: “inactive”; `COc1ccc(NC(=O)N2CCC3(CC2)CCN(C(=O)c2ccco2)CC3)cc1`: “inactive”.
Regarding `CC(C)CC(=O)N1CCC(O)(CS(=O)(=O)Cc2ccc(Cl)cc2)CC1`, the AC50 entry is “inactive”.
Still for that read-out and setting: next, `Cc1ccc(C(=O)NCC2CCCO2)cc1N1CCCC1=O` (centres undefined): “inactive”; `Cc1cccc(-c2nc(CN3CCCC(C(=O)NC4CCCCC4)C3)c(C)o2)c1` (centres undefined): 4.47 µM (active); `CCc1ccc(-c2cc(C(F)(F)F)n3nc(C(=O)Nc4cnn(Cc5ccccc5C)c4)cc3n2)s1`: “inactive”.
On to `CCC(=O)c1ccc2c(c1)N(CCCN(C)C)c1ccccc1S2`, for which the AC50 was 2 µM (active).
For the molecule `CO[C@H]1COC(=O)[C@H](C)NC(=O)C/C=C\[C@@H](C)[C@@H](NS(=O)(=O)c2ccc(C)cc2)COC(=O)C/C=C\[C@@H]1C`, the activity, negative = inhibition is 6.92% [at 11.4 µM] (inactive).
As for `C/C(=N/S(=O)(=O)c1ccc(Cl)c(Cl)c1)OCC(C)(C)C`, the activity, negative = inhibition was 8.65% [at 11.4 µM] (inactive).
Consider `COc1ccc([N+](=O)[O-])cc1NC(=O)CC(C)c1ccccc1` (centres undefined), for which the AC50 is 11.2 µM (active).
For the molecule `COC(=O)C/C=C\[C@@H](C)[C@@H](/C=N\OC[C@@H](C)[C@H](OCc1ccccc1)C(C)C)OC`, the activity, negative = inhibition was -9.09% [at 11.4 µM] (inactive).
For the molecule `CCCC1C(=O)N(c2ccccc2)C1c1ccccc1` (centres undefined), the AC50 result is “inactive”.
On to `CCOC(=O)c1ccc(N/C=C/C(=O)c2ccc(OC)cc2)cc1`, for which the AC50 entry is “inactive”.
With `CN1CCCC[C@@H]1CCN1CCCCC1`, the activity, negative = inhibition was -1.48% [at 11.4 µM] (inactive).
`CCCC(=O)N1CCN(c2ccc(NC(=O)c3sc4ccccc4c3Cl)cc2)CC1`: the AC50 result was “inactive”.
With `COc1cccc(-c2nccc(NCc3ccccc3)n2)c1`, the AC50 was 1 µM (active).
The same measure, in the same setting: the entry for `COc1ccccc1NC(=S)NC(=O)c1ccc(-c2ccc(Cl)cc2)o1` is “inactive”; for `NS(=O)(=O)c1ccc(CCNC(=O)C2CCCN2C(=O)OCc2ccccc2)cc1` (centres undefined) it is “inactive”; for `CSc1nc2nc3c(c(=O)n2[nH]1)CN(Cc1ccccc1)CC3` it is “inactive”.
In the case of `COc1ccccc1OC[C@H](O)COC(N)=O`, the activity, negative = inhibition is 2.23% [at 25.6 µM] (inactive).
Turning to `CCOc1ccc(-n2cc(C(=O)NCc3ccco3)c3cc(OC)c(OC)cc3c2=O)cc1`, the AC50 entry was “inactive”.
In the case of `CCOC(=O)[C@H](CCc1ccccc1)N[C@@H](C)C(=O)N1CCC[C@H]1C(=O)O`, the activity, negative = inhibition is 3.29% [at 25.6 µM] (inactive).
Take `CC(=O)NC1(c2ccc(F)cc2)CCN(C(=O)Nc2ccc(F)cc2F)CC1`: the AC50 entry is “inactive”.
Consider `N#CC(CC(=O)O)=C(c1ccccc1)c1ccccc1`, for which the activity, negative = inhibition is 9.93% [at 11.4 µM] (inactive).
Consider `C/C(=N\NC(=O)C1CC1c1ccccc1)c1cccs1` (centres undefined), for which the AC50 entry is “inactive”.
Consider `C/C(=N/Nc1ccc2ccccc2n1)c1ccccc1O`, for which the AC50 was 0.794 µM (active).
The same measure, in the same setting: next, `CN(C)S(=O)(=O)Oc1ccccc1C(=O)Nc1cccc(C(F)(F)F)c1`: “inactive”.
The same measure, in the same setting: next, `Cc1cccc(C(CC(=O)N2CCCC2)c2ccccc2)c1O` (centres undefined): “inactive”.
As to `Cc1ccc(S(=O)(=O)Oc2cc(N)c3c(n2)CCC3)cc1`, the activity, negative = inhibition was -20.4% [at 11.4 µM] (inactive).
Take `C=CCNC(=S)N/N=C/c1ccc(-c2cc(Cl)ccc2Cl)o1`: the AC50 entry is “inactive”.
Still for that read-out and setting: next, `Cc1ccc(NC(=O)C2CCN(S(=O)(=O)c3c(C)n[nH]c3C)CC2)nc1`: “inactive”; `N#Cc1cc(-c2ccc(Cl)cc2)cnc1Sc1ccc(F)cc1`: “inactive”.
As for `CCC(=O)N(Cc1ccco1)c1nc(-c2ccccc2)cs1`, the AC50 result is “inactive”.
`Cc1cccc(NC(=O)Cn2c(=O)oc3ccccc32)c1`: the AC50 is 3.16 µM (active).
Still for that read-out and setting: next, `COC(=O)c1ccc(C2C(Oc3ccccc3)C(=O)N2CCc2ccc(OC)c(OC)c2)cc1` (centres undefined): “inactive”; `CC(=O)N1N=C(c2cccc([N+](=O)[O-])c2)OC1c1ccccc1Cl` (centres undefined): “inactive”; `C=CCn1c(SCc2ccccc2)nc2scc(-c3ccc(C)o3)c2c1=O`: “inactive”.
The same measure, in the same setting: the figure for `COc1ccc(CNc2ncncc2-c2ccccc2C(F)(F)F)c(OC)c1` is 0.398 µM (active); for `CCN1CCN(C(=O)C2c3cc(OC)c(OC)cc3C(=O)N3CCc4ccccc4C23)CC1` (centres undefined) it is “inactive”; for `COC(=O)c1c(-c2ccccc2)csc1NC(=O)CSc1ncnc2sc(C)c(C)c12` it is “inactive”.
Consider `Nc1c(S(=O)(=O)O)cc(Nc2cccc(S(N)(=O)=O)c2)c2c1C(=O)c1ccccc1C2=O`, for which the activity, negative = inhibition was -9.77% [at 11.4 µM] (inactive).
In the case of `COc1cc(C)cc(OC)c1/C=C\C(=O)O`, the activity, negative = inhibition was 2.34% [at 11.4 µM] (inactive).
Consider `CCCCOC(=O)Nc1ccc(C)c(Cl)c1`, for which the AC50 result was “inactive”.
In the case of `NNCCc1ccccc1`, the AC50 is 6.31 µM (active) and 2.51 µM (active).
As for `CC(Oc1ccc(-c2ccccc2)c(F)c1)c1ccn(S(=O)(=O)c2ccc(Cl)cc2)n1` (centres undefined), the AC50 result was “inactive”.
Turning to `S=C(CSc1ccccc1)Nc1cccc2ccccc12`, the activity, negative = inhibition is -5.75% [at 11.4 µM] (inactive).
For `COc1ccc(C(=O)n2c(SC)nc3cc4c(cc32)OCCO4)cc1`, the AC50 entry is “inactive”.
Take `COC(=O)N1CCC[C@@]2(CCN(c3ncccn3)C2)C1`: the AC50 result is “inactive”.
Take `COc1ccc(C(=O)c2ccc(OC)c(OC)c2)cc1OC`: the AC50 result is “inactive”.
Same read-out and setting: next, `COc1ccc(-c2[nH]c(-c3ccc(C(=O)O)cc3)nc2-c2ccccc2)cc1`: “inactive”.
Consider `COc1ccc(COC(=O)N/N=C2/C[C@@H](O)[C@@H](O)[C@@H]3[C@@H]4C(=O)N(C(C)(C)C)C(=O)[C@H]4CC[C@H]23)cc1`, for which the activity, negative = inhibition is 19.2% [at 11.4 µM] (inactive).
As to `CCN(CC(=O)O)CC(=O)O`, the activity, negative = inhibition is 9.63% [at 11.4 µM] (inactive).
Consider `CCC(=O)O[C@@]1(C(=O)SCF)[C@@H](C)C[C@H]2[C@@H]3C[C@@H](F)C4=CC(=O)C=C[C@@]4(C)[C@]3(F)[C@@H](O)C[C@]21C`, for which the activity, negative = inhibition is -10.4% [at 25.6 µM] (inactive).
